Rows were chosen to be rich in hits. Some 9% of all compounds tested hit in one or more screens of this group.
JMJD2A Tudor – inhibitors of human JMJD2A Tudor domain; O75164; AlphaScreen JMJD2A-Tudor / H3K4me3 peptide binding; Potency, µM (titrated, usually from 114 µM), inactives show top-dose activity change, negative = inhibition, actives largely listed as inhibitors; 4.4% of 390,000 active; AID 504339; also: % is scaled to controls: 0 for no effect and ±100 for the full control effect; nearly all actives have a fitted effect of over 50% in size
PLK1 PBD inh – inhibitors of human PLK1 polo-box domain binding | P53350 | Plk1 PBD binding of FITC phosphopeptide, fluorescence polarization | 2.8% of 360,000 active | Potency, µM, for the others: max response, negative = inhibition, usual class: inhibitors; also: series mostly up to about 57 µM; % is scaled to controls: 0 for no effect and ±100 for the full control effect; nearly all actives have a fitted effect of over 65% in size
ALOX12 inh – inhibitors of human 12S-lipoxygenase ALOX12. purified 12hLO, xylenol orange hydroperoxide absorbance. Potency, µM (titrated, usually from 108 µM), without a hit: at the top dose activity change, negative = inhibition, hits mostly inhibitors. 1.1% of 580,000 active. P18054; also: % is scaled to controls: 0 for no effect and ±100 for the full control effect
Target sequence (P18054 whole entry, looked up): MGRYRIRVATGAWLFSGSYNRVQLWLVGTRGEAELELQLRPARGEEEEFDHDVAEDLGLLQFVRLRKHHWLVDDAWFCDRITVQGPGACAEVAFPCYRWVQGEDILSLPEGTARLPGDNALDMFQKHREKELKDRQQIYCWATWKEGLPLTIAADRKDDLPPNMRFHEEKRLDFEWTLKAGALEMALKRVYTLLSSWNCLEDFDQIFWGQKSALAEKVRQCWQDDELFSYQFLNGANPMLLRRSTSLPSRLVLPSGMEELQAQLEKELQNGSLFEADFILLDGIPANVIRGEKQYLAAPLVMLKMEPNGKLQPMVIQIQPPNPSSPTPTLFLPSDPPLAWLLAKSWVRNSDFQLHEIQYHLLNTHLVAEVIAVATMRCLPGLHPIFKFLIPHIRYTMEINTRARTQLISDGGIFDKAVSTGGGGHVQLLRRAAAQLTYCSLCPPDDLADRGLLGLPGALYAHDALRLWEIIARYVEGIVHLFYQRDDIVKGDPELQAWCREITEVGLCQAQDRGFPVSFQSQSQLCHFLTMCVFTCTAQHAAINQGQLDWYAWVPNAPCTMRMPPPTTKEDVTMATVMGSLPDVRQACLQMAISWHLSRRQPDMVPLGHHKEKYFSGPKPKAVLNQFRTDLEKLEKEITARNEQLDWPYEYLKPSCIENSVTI
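Hydroperoxide product was detected by ferrous iron/xylenol orange as the 573 to 405 nm absorbance ratio. Arachidonic acid at 40 uM (final) was turned over for 30 min at room temperature by 150 nM human 12hLO, pH 7.0 Hepes buffer, after 15 min compound preincubation.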
HP1b chromo inh – HP1-beta chromodomain-methylated histone interaction inhibition | P83916 | AlphaScreen HP1-beta / biotin-H3K9me3 peptide binding | Potency, µM (doses to about 114 µM), without a hit: at the highest dose activity change, negative = inhibition, hits mostly inhibitors | 0.56% of 390,000 active; also: nearly all actives have a fitted effect of over 70% in size
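HP1-beta protein (50 nM final) preincubated 30 min at room temperature with biotinylated H3(1-18)K9me3 peptide (50 nM) in PBS pH 7.4, 0.01% Tween-20, then compound added for 30 min. AlphaScreen streptavidin donor/nickel chelate acceptor beads (10 ug/mL final), 30 min dark, luminescence read.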
BAZ2B block – blocks human BAZ2B; Q9UIF8; AlphaScreen BAZ2B-H3K14Ac peptide displacement; Potency, µM (series often up to 114 µM), without a hit: top-dose activity change, negative = inhibition, most hits filed as inhibitors; 4.4% of 360,000 active; also: % is scaled to controls: 0 for no effect and ±100 for the full control effect; nearly all actives have a fitted effect of over 60% in size
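BAZ2B (50 nM) with biotin-H3(5-23)K14Ac peptide (50 nM) in PBS pH 7.4, 0.01% Tween-20, preformed 30 min, then compound 30 min at room temperature; top concentration 110uM. AlphaScreen streptavidin donor/nickel chelate acceptor beads (10 ug/mL final), 20 min dark, signal read.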
G9a inh – inhibitors of human histone lysine methyltransferase G9a; G9a H3K9 monomethylation, AlphaScreen, 2 h; Potency, µM (doses to about 102 µM), for inactives: at the top dose activity, negative = inhibition, most hits filed as inhibitors; 8.8% of 350,000 active; AID 504332; also: % is scaled to controls: 0 for no effect and ±100 for the full control effect; nearly all actives have a fitted effect of over 75% in size
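Step 1: enzyme (final 20 nM) with compound, 15 min RT. Step 2: substrate peptide 500 nM and SAM 20 uM, 2 h RT. Step 3: anti-H3K9me1 antibody and AlphaScreen beads, 10 min, then plate read.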
* marks the source's active call; other numbers are inactive results; [ ] = dose if it differs, or a comment. Calls follow the shape of the dose curve; as a rule, active = well fitted curve in the direction sought with a large enough effect; inconclusive = small, poorly fitted or top-dose-only effect, or another doubt; inactive = no such curve, though single readings can be large; an effect the other way counts as inactive or inconclusive. Potency is read from the fitted curve at half-maximal effect.

Screening O=S(=O)(Nc1c(Br)cc(Br)c2cccnc12)C1CC1 returned JMJD2A Tudor 25.1µM* and HP1b chromo inh 19.8%.
`COc1ccc(OC)c(NC(=O)CSc2nnc(C3CCCCC3)o2)c1` gave JMJD2A Tudor -21.8%, PLK1 PBD inh 23.8µM*, ALOX12 inh 0.0%, HP1b chromo inh 3.8%, BAZ2B block -15.8% and G9a inh 3.5%.
For COc1ccc(CCNc2cc(C)nc3c(-c4ccccc4OC)cnn23)cc1OC the results were JMJD2A Tudor 0.0%, PLK1 PBD inh 1.9%, HP1b chromo inh 103.5%, BAZ2B block 13.4% and G9a inh 8.3%.
For COc1cc(O)c(/C=N/NC(=O)c2ccncc2)c(OC)c1[N+](=O)[O-] the results were JMJD2A Tudor 50.1µM*, PLK1 PBD inh -6.5%, ALOX12 inh 143.6%, HP1b chromo inh 48.7%, BAZ2B block 7.94µM* and G9a inh -28.4%.
Screening COc1ccc(NC(=O)C2CC(c3ccccc3O)=NO2)cc1OC (stereo not drawn) returned JMJD2A Tudor -11.7%, PLK1 PBD inh 0.6%, ALOX12 inh -2.8%, HP1b chromo inh 32.1%, BAZ2B block 2.8% and G9a inh 44.7µM*.
For CCc1ccc(-n2cc(-c3ccc([N+](=O)[O-])cc3)[nH]c2=S)cc1 the results were JMJD2A Tudor -24.3%, PLK1 PBD inh -8.3%, ALOX12 inh -20.0%, HP1b chromo inh 8.7%, BAZ2B block -36.2% and G9a inh inconclusive.
`COC(=O)c1c(NC(=O)CCCOc2ccc(C(C)(C)C)cc2)sc2c1C(C(=O)OC)CC2` (stereo not drawn) gave JMJD2A Tudor 56.2µM*, ALOX12 inh inconclusive, HP1b chromo inh -24.0%, BAZ2B block 28.2µM* and G9a inh 1.41µM*.
For CCc1c(C)sc(NC(=O)c2cc(C)on2)c1C#N the results were JMJD2A Tudor -9.3%, PLK1 PBD inh -15.4%, ALOX12 inh -25.9%, HP1b chromo inh 4.7% and BAZ2B block 1.6%.
`Cc1ccc2c(c1)c(C1=NC(=S)NC1=O)c(O)n2C` gave JMJD2A Tudor -16.0%, PLK1 PBD inh -1.4%, ALOX12 inh 16.9%, HP1b chromo inh 8.4%, BAZ2B block -2.8% and G9a inh 39.8µM*.
For CC1CN(Cc2cn(C)nc2-c2ccc(Oc3ccccc3)cc2)CCN1C (stereo not drawn) the results were JMJD2A Tudor -12.4%, PLK1 PBD inh -5.6%, ALOX12 inh -7.8%, HP1b chromo inh 1.3%, BAZ2B block -19.1% and G9a inh -15.3%.
`CC(=O)Nc1sc(N/N=C/c2ccccc2F)nc1-c1ccc(C)cc1` gave JMJD2A Tudor inconclusive, PLK1 PBD inh 0.3%, ALOX12 inh inconclusive, HP1b chromo inh -11.6%, BAZ2B block -38.5% and G9a inh 14.1µM*.
For Cc1ccc(NC(=S)N(CCCN2CCOCC2)Cc2cccs2)c(C)c1 the results were JMJD2A Tudor -9.8%, PLK1 PBD inh 18.9µM*, ALOX12 inh 8.2%, HP1b chromo inh -1.2%, BAZ2B block 2.1% and G9a inh inconclusive.
CC1CCc2c(sc(NS(=O)(=O)c3ccccc3)c2C(=O)OC(C)C)C1 (stereo not drawn) was read as JMJD2A Tudor -4.1%, PLK1 PBD inh 16.8µM*, ALOX12 inh -58.1%, HP1b chromo inh 17.1%, BAZ2B block 5.4% and G9a inh inconclusive.
Screening COc1ccc(-c2nc(-c3ccccc3OC)no2)cc1OC returned JMJD2A Tudor -6.0%, PLK1 PBD inh -1.3%, ALOX12 inh 0.0%, HP1b chromo inh 49.8%, BAZ2B block -25.3% and G9a inh -46.3%.
Screening CC(/C=N/NC(=O)Cn1nnc(N)n1)=C\c1ccc(C(C)C)cc1 returned JMJD2A Tudor -12.1%, PLK1 PBD inh 2.9%, ALOX12 inh 38.1%, HP1b chromo inh 22.0%, BAZ2B block -23.0% and G9a inh -2.4%.
Screening Cc1cccc(-n2nnc(C(=O)N3CCc4ccccc4C3)c2N)c1 returned JMJD2A Tudor -2.1%, PLK1 PBD inh -5.3%, ALOX12 inh 12.7%, HP1b chromo inh 54.3%, BAZ2B block 5.2% and G9a inh -1.1%.
For O=c1[nH]c(CSc2nc3ccccc3s2)nc2cc(Cl)ccc12 the results were ALOX12 inh inconclusive, BAZ2B block -15.7% and G9a inh 28.2µM*.
For COc1ccc(CCNC(=O)CSc2ccsc2[N+](=O)[O-])c(OC)c1 the results were JMJD2A Tudor -28.9%, PLK1 PBD inh -17.9%, ALOX12 inh inconclusive, HP1b chromo inh 20.6%, BAZ2B block -29.1% and G9a inh inconclusive.
`O=C(CCC[C@@H]1[C@H]2CCCN3CCC[C@@H](CN1C(=O)Cc1cccs1)[C@@H]23)N1CCOCC1` gave ALOX12 inh 92.5%.
For O=C(Cc1ccccc1F)Nc1cccc2cccnc12 the results were JMJD2A Tudor 10.7%, PLK1 PBD inh -2.7%, ALOX12 inh -7.1%, HP1b chromo inh 42.2%, BAZ2B block 10.3% and G9a inh 32.5%[59 µM].
`COc1ccccc1N1C(=N)S/C(=C\c2ccc(-c3ccccc3C(=O)O)o2)C1=O` gave JMJD2A Tudor inconclusive, PLK1 PBD inh -13.9%, ALOX12 inh -23.5%, HP1b chromo inh -12.6%, BAZ2B block inconclusive and G9a inh 15.8µM*.
CCOc1ccc(C(=O)Nc2ccc3oc(-c4ccc(C)cc4)nc3c2)cc1[N+](=O)[O-] was read as ALOX12 inh 16.9%.
COc1ccc(NCC(=O)n2c(C)c(C)c3ccccc32)cc1 was read as JMJD2A Tudor -32.8%, PLK1 PBD inh 3.9%, ALOX12 inh inconclusive, HP1b chromo inh 10.4%, BAZ2B block -9.3% and G9a inh 10µM*.

Assay outcomes deposited in PubChem BioAssay by National Center for Advancing Translational Sciences (NCATS).
